Hits are enriched below; roughly 8.3% of the tested compounds scored in any of these assays.
Giardia kill: Giardia lamblia killing; Giardia lamblia trophozoite viability; activity change, % at 7.66 µM, hits read low; 340,000 tested, 0.15% active; in the data active = activity change below about -80%; inconclusive = between about -30% and that limit;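 note: parasites exposed to compound for two days anaerobically before the ATP read; % is set by controls: 0 for no effect and ±100 for the full control effect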
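Each well holds 100 Giardia trophozoites and compound. After two days (48 hrs) at 37 deg C in anaerobic conditions, ATP is quantified by luminescence.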
RORg inh: ROR gamma (mouse) transcription inhibition. Drosophila S2 Gal4-RORgamma UAS-luciferase reporter, 20 h. P51450. AID 2551. 310,000 tested, 5.4% active. Potency, µM (titrated, usually from 53.6 µM), inactives show at the top dose activity change, negative = inhibition, actives largely listed as inhibitors; note: potency is the fitted concentration of half-maximal effect; % is set by controls: 0 for no effect and ±100 for the full control effect; nearly all actives have a fitted effect of over 60% in size
Target sequence (P51450 whole entry, looked up, the tested form may be a part): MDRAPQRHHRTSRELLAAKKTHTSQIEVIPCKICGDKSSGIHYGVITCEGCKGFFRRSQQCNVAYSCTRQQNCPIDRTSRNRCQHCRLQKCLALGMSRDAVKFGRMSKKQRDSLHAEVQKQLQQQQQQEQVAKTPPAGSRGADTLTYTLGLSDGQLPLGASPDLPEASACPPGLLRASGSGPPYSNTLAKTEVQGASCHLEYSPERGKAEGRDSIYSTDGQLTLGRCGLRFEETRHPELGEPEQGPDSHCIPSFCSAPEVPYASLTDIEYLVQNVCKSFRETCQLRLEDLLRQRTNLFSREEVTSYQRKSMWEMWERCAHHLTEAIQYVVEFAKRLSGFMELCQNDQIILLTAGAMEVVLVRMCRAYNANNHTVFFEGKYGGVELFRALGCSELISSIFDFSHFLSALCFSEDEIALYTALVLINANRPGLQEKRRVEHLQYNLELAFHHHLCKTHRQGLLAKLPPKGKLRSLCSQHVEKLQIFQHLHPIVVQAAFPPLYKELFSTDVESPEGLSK
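Luminescence from a UAS-regulated Photinus luciferase reporter in stably transfected Drosophila Schneider cells is measured; decreased signal marks ROR gamma inhibition. Fusion expression is induced by 700 uM copper sulfate for 20 hr.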
SW480 rereplic: induces DNA re-replication in SW480 colon adenocarcinoma cells | AID 624297 | Potency, µM (titrated, usually from 46.1 µM), without a hit: at the top dose re-replication activation, hits mostly activators | 340,000 tested, 1.8% active | SW480 DNA re-replication, Hoechst DNA content imaging, 48 h; note: potency is the fitted concentration of half-maximal effect; % of control where 0% means no effect; nearly all actives have a fitted effect of over 55% in size
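Readout is total intensity of Hoechst-stained nuclei, excited at 405 nm and collected at 500-530 nm. Compound treatment lasted 48 hr at 37 C in 5% CO2 before staining.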
MCF10A rereplic: inducers of DNA re-replication in MCF 10A breast cells; Potency, µM (titrated, usually from 46.1 µM), without a hit: at the top dose activity, positive = re-replication, most hits filed as activators; AID 624296; MCF 10A DNA re-replication, Hoechst nuclear intensity, 48 h; 350,000 tested, 2.9% active; note: potency is the fitted concentration of half-maximal effect; % of control where 0% means no effect; nearly all actives have a fitted effect of over 50% in size
BCR signal inh: chronic active BCR signaling inhibition; ABC-DLBCL IkBa-CBG/CBR reporter, luminescence ratio, 4 h; Potency, µM (titrated, usually from 46.1 µM), for inactives: at the top dose activity change, negative = inhibition, hits mostly inhibitors; 340,000 tested, 0.05% active; active = well fitted inhibition curve with a large enough effect in the signal ratio, with a control signal flat, not every such curve was filed as active; inconclusive = small, poorly fitted or top-dose-only effect, or effect the other way, or a change in a side signal; the % refers to the signal ratio;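 note: potency is the fitted concentration of half-maximal effect; plate controls were basal doxycycline-induced cells for no effect and cells given 10 µM MG132 for full effect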
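TMD8 ABC-DLBCL cells carrying doxycycline-inducible green luciferase fused to IkappaBalpha plus unfused red luciferase were exposed to compounds (up to 46 uM) for 4 hrs at 37C. Activity came from the overlap-corrected green/red luminescence ratio.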
VP16 counter: counter-screen for ROR gamma inhibitors: Gal4-VP16 reporter; 310,000 tested, 3.5% active; Drosophila S2 Gal4-VP16 UAS-luciferase, luminescence, 20 h; AID 2546; Potency, µM (series often up to 53.6 µM), inactives show at the highest dose activity, negative = inhibition, actives largely listed as inhibitors;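 note: Gal4-VP16 expression switched on by copper sulfate through the metallothionein promoter; potency is the fitted concentration of half-maximal effect; % is set by controls: 0 for no effect and ±100 for the full control effect; nearly all actives have a fitted effect of over 50% in size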
* = called active by the depositor; u = inconclusive; x = no result shown; [ ] = remark or other dose. Unless noted, calls come from the whole dose curve; as a rule, active = well fitted curve in the direction sought with a large enough effect; inconclusive = small, poorly fitted or top-dose-only effect, or another doubt; inactive = no such curve, though single readings can be large; an effect the other way counts as inactive or inconclusive.

SMILES	Giardia kill	RORg inh	SW480 rereplic	MCF10A rereplic	BCR signal inh	VP16 counter
CC(C)(C)C1=CC(=O)C(=O)C(C(C)(C)C)=C1	-9	10µM*	18µM*	u	u	13µM*
CN(Cc1cnn(Cc2ccccc2)c1)C(=O)c1cccc(S(=O)(=O)N2CCOCC2)c1	0	x	18µM*	u	-10%	x
Oc1ccc(Cn2ccnc2)c2cccnc12	-1	u	u	135%	-1%	u
CC(=O)c1c(C)[nH]c(C(=O)OCC(=O)Nc2ccc3c(c2)OCCO3)c1C	17	x	-7%	2%	-19%	x
Cc1cc(C)n2nc(-c3cccnc3)nc2n1	4	-1%	3%	2%	2%	8%
O=C(O)c1ccc(Cl)cc1Nc1nc2cc(Cl)ccc2o1	-4	37%	5%	21µM*	u	-8%
C/C(=N\NC(=O)c1nnn(-c2nonc2N)c1CSc1ccc(C)cc1)c1ccco1	-14	-17%	10%	15%	3%	12%
O=[N+]([O-])c1ccc(CSc2nnc(SCc3ccccc3)s2)cc1	-1	29%	-9%	6.5µM*	0%	u
CNc1c(NS(=O)(=O)c2ccc(F)c(Cl)c2)c(=O)oc2ccccc12	-12	4%	1%	3%	0%	-2%
COC(=O)c1ccc(NC(=S)Nc2ccccc2)cc1	-5	11%	-1%	-2%	u	-2%[0.365 µM]
COc1cn(CC(=O)Nc2c(C)cc(C)cc2C)c(CN2CCCCC2)cc1=O	x	x	x	x	11%	x
Cc1cccc(CS(=O)(=O)c2ncc(Cl)c(C(=O)NCc3ccc4c(c3)OCO4)n2)c1	u	6.3µM*	-23%	u	u	3.2µM*
CN1CCN(C(=O)C2=C[C@H](c3csc4ccccc34)C[C@H](OCc3ccc(CO)cc3)O2)CC1	-24	-4%	-6%	3%	-4%	-1%
O=C(NCC(c1cccs1)N1CCOCC1)c1cc(S(=O)(=O)N2CCOCC2)ccc1F (centres undefined)	-16	x	3.3µM*	22%	9%	x
O=c1[nH]cc(N=Cc2cc([N+](=O)[O-])ccc2O)c(=O)[nH]1	x	-23%	x	x	-3%	-1%
Cn1cc(Cl)c(-c2n[nH]c(=S)n2C2CCCCC2)n1	15	6.3µM*	-3%	8%	-27%	u
NC(N)=N/N=C/c1ccc(OCc2ccccc2)cc1	7	-32%	0%	1%	u	10µM*
CC1(C)Cc2c(c(-c3ccccc3Cl)[nH]c(=O)c2C#N)CO1	-3	u	1%	-2%	0%	-1%
Cc1ccc(C)c(NC(=S)N/N=C2\CCc3ccccc32)c1	7	7.1µM*	11%	u	-9%	10µM*
CN1CCN(S(=O)(=O)c2ccc(N(C)Cc3ccc(OC(F)F)cc3)c([N+](=O)[O-])c2)CC1	8	x	u	u	9%	x
O=C(Nc1nnc(-c2ccc(F)cc2)o1)c1ccco1	-7	u	0%	10%	u	5µM*
Cc1ccc(OCCn2cc(C(=S)N3CCCC3)c3ccccc32)cc1C	15	6.3µM*	u	u	10%	-2%[0.365 µM]
O=C(Nc1nnc(-c2ccc(Cl)cc2)o1)C1=COCCO1	-24	2.5µM*	-6%	28%	-7%	1.8µM*
Cn1ncc(Cl)c(Oc2ccccc2)c1=O	-5	7%	0%	-2%	-10%	-6%
Cc1ccc(C(=O)C2=C(O)C(=O)N(CC3CCCO3)C2c2ccccc2F)o1 (centres undefined)	-5	-13%	5%	0%	-2%	0%
SMILES	Giardia kill	RORg inh	SW480 rereplic	MCF10A rereplic	BCR signal inh	VP16 counter
O=C(CN1C(=O)NC2(CCOc3ccccc32)C1=O)c1ccc(F)c(F)c1 (centres undefined)	-11	x	u	u	-13%	x
Cn1cc(/C=C(\C#N)C(=O)Nc2ncc(Cc3cccc(Cl)c3)s2)c2ccccc21	x	3.2µM*	x	x	-23%	1.4µM*
CC(C)(C)CN1CCN(Cc2cc3ccccc3[nH]2)CC1CCO (centres undefined)	14	3%	u	0.65µM*	2%	-3%
CS(=O)(=O)N1CCC[C@@]2(CCN(C(=O)Nc3cccc(F)c3)C2)C1	x	3%	x	x	x	-7%
CC(C)NC(=O)c1cc2c(=O)n3ccccc3nc2s1	-16	-24%	-4%	1%	u	2%
Nc1nc2c(F)cccc2s1	-19	21%	-5%	-2%	u	-4%
O=C(COc1ccc(S(=O)(=O)N2CCOCC2)cc1Cl)NCCCn1ccnc1	21	-10%	7.3µM*	u	2%	-2%
CCN(CC)CCCNC(=O)C1CCN(S(=O)(=O)CC)CC1	x	x	x	x	-1%	x
CC(C)CCN(C(=S)Nc1cccc(F)c1)C(C)c1cccs1 (centres undefined)	-2	20µM*	-4%	16µM*	8%	u
CCn1c(N2CCN(Cc3ccc([N+](=O)[O-])cc3)CC2)nc2ccccc21	6	-17%	-15%	1%	-4%	4%
COc1ccc(Cc2n[nH]c(=S)n2C)cc1Br	-3	38%	1%	-1%	-5%	-7%
C/C(=N\NC(=O)c1ccccc1)c1ccccc1F	24	-32%	1%	4%	u	-19%
O=C(OCn1ncc(Cl)c(Cl)c1=O)c1ccccc1Cl	-3	-89%	7.3µM*	5.8µM*	u	13µM*
Oc1cccc(-c2nc3c4c(ncn3n2)-c2ccccc2CC42CCCC2)c1	16	u	-4%	2.1µM*	22%	25µM*
O=C(NC1CCCCCC1)c1cc2c(=O)n3ccccc3nc2s1	-1	u	18µM*	21µM*	u	-7%
O=C(OCC(=O)c1c[nH]c2ccccc12)c1cc2ccccc2cc1O	8	20%	15%	12µM*	-2%	0%
CC1(C(=O)CSc2n[nH]c(-c3ccccc3Cl)n2)CCC(=O)O1 (centres undefined)	x	-14%	x	x	-8%	2%
O=C(CCl)N1CCN(S(=O)(=O)c2ccc3c(c2)OCCCO3)CC1	15	x	u	4.1µM*	u	x
C=CCC[C@H](Cc1ccc(F)cc1)C(=O)OC[C@@H](NC(=O)[C@H](CC=C)CC(=O)NCCO)C(C)(C)C	12	x	-3%	7%	1%	x
CC1=C(C)CS(=O)N(S(=O)(=O)c2ccc(Cl)cc2)C1 (centres undefined)	-3	u	u	u	u	6.3µM*

Screening results deposited in PubChem BioAssay by National Center for Advancing Translational Sciences (NCATS).
